sPLA2-III inh: Inhibits HGIII-sPLA2 liposome hydrolysis, primary screen; Q9NZ20; QFRET BODIPY PC-A2 liposome hydrolysis, fluorescence; inhibition, % at 12.2 µM; hit rate 0.56% among 370,000;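 active means inhibition above mean plus 3 SD of compounds lying within the high and low control bounds, cut at about 19% in these data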;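 further: 0% = median of test compound wells and 100% = no enzyme DMSO wells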
Target sequence (Q9NZ20 whole entry, looked up): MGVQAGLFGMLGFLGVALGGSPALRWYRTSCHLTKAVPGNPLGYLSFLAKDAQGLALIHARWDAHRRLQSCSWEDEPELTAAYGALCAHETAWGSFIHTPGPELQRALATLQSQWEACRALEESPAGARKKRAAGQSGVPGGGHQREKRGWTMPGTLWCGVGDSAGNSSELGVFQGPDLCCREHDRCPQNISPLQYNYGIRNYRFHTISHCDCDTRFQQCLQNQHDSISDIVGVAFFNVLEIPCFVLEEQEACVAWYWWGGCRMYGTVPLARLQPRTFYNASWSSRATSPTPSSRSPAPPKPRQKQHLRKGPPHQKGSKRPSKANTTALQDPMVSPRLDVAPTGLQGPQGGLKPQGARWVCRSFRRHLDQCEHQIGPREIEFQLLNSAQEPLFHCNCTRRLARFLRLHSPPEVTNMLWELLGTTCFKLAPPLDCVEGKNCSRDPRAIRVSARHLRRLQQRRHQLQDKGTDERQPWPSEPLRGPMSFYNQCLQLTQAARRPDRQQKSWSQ
MsrA act: bovine methionine sulfoxide reductase A activation | purified bovine MsrA, absorbance read-out | activation, % at 10.6 µM | hit rate 0.3% among 360,000 | AID 602163; in the data active means activation above about 7.5%;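 further: 0% = vehicle and 100% = reference activator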
MsrA inhibitor: inhibitors of bovine MsrA; purified bovine MsrA, absorbance read-out; inhibition, % at 15.5 µM; hit rate 0.75% among 360,000; AID 651718;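 further: 0% = vehicle wells with enzyme and 100% = reference inhibitor wells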
rCAG binder: molecules binding r(CAG) RNA repeats. AID 651821. inhibition, % at 3 µM. hit rate 1.3% among 370,000. r(CAG) RNA repeat, TO-PRO-1 dye displacement fluorescence;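 active means inhibition above the plate cutoff, the mean of all test compounds on that plate plus 3 SD, cut at about 35% in these data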;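 further: 0% = DMSO alone and 100% = 100 µM mitoxantrone as full dye displacement; higher means more dye released from RNA so lower well fluorescence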
MsrA conf: bovine MsrA inhibition, confirmed; shares compounds with MsrA inhibitor; purified bovine MsrA, absorbance read-out; inhibition, % at 15.5 µM; hit rate 41% among 2,300; AID 651822;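 further: coupled to thioredoxin reductase with NADPH and selenocystamine and DMSO as substrate; 0% = vehicle only and 100% = full effect of reference inhibitor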
The depositor's hits bear a star; . = not tested or not shown. An excerpt weighted towards active compounds, which were near 2.8% of everything screened. Unless noted, no stated cut-off is given here; in the data, active means inhibition above about 4.5%; inactive means the rest.

SMILES	sPLA2-III inh	MsrA act	MsrA inhibitor	rCAG binder	MsrA conf
CN1C(=O)/C(=C\c2cccc(OCc3ccccc3)c2)SC1=S	0	0	0	2	.
O=C(O)CCCCN1C(=O)/C(=C\c2ccc(OCc3ccccc3)c(OCc3ccccc3)c2)SC1=S	3	-7	1	6	.
CCc1ccc(-n2c(O)cnc2Nc2nc(C)cc(C)n2)cc1	10	-8	9.5*	1	7.0*
Cc1ccc2oc(=O)c(/C=C(\O)C(C)(C)C)nc2c1	-5	-4	0	0	.
O=C(C1=C(O)C(=O)N(CCCn2ccnc2)C1c1cccc(Br)c1)c1ccco1 (configuration not stated)	-10	-6	13*	16	7.8*
O=C(O)c1ccc(-n2ncc(Cl)c(Cl)c2=O)cc1	.	-4	.	.	.
O=C(O)c1c(Cl)c(Cl)c(Cl)c(Cl)c1C(=O)OCC1CCCO1 (configuration not stated)	-1	-1	-1	2	.
COC(=O)c1c(NC(=O)c2ccccc2C(=O)O)sc2c1CCCC2	-1	-3	3	24	.
CCCCn1nnc(NC(=O)COc2ccc(Cl)c(C)c2)n1	-11	-3	-1	-6	.
C/C(=N\NC(=O)c1cccnc1)c1cc2ccccc2o1	3	-3	6.7*	-1	6.0*
CCCN(CCC)C(=O)c1c(C)[nH]c(C(=O)OCC)c1C	2	-1	-1	-1	.
Cc1cc(C(=O)N/N=C/c2c(C)n(C)c3ccccc23)n[nH]1	5	-8	6.9*	6	4
COc1c(O)ccc(/C=N/NC(=O)c2ccc3c(c2)OCCO3)c1[N+](=O)[O-]	7	-6	7.2*	1	4
C[n+]1ccccc1/C=C/c1ccc([N+](=O)[O-])cc1	9	-3	6.0*	1	6.8*
CCOc1cccc(N)c1	.	4	.	.	.
O=C(/C=C/c1cccs1)Nc1cccc(NC(=O)/C=C/c2cccs2)n1	6	-11	7.4*	19	6.0*
COc1ccc2c(c1)c(=O)oc1c(C)c(OCc3ccc(C(=O)O)cc3)ccc12	.	-2	.	.	.
CCOc1ccc(S(=O)(=O)N2CN3CCN(C3)C2)cc1	15	-5	1	-5	.
Nc1nnc(CC(=O)N/N=C/c2ccc(-c3cccc(C(=O)O)c3)o2)s1	-4	-7	5.2*	10	4.9*
O=C1CCCC2=C1C(c1ccc(Br)cc1)c1c([nH]c(=S)[nH]c1=O)N2 (configuration not stated)	2	5	3	24	.
CCOC(=O)/C(=C\C=C\c1ccccc1)NC(=O)c1ccccc1	-7	-13	6.8*	1	6.1*
COc1ccc(-c2ccc(CN3C(C)C(=O)N(Cc4cn(CCC5OCCCO5)nn4)CCS3(=O)=O)cc2)cc1 (configuration not stated)	-17	-3	-2	8	.
Cc1ccc(/C=N/NC(=O)c2nnn(-c3nonc3N)c2-c2ccc3c(c2)OCO3)s1	-24	-5	5.0*	9	4.6*
COc1ccc(NC(=O)c2ccccc2C)c(OC)c1	-3	-3	-1	-2	.
Cc1c(O)ccc(C(=O)COc2ccccc2F)c1O	-6	-12	4.8*	7	3
SMILES	sPLA2-III inh	MsrA act	MsrA inhibitor	rCAG binder	MsrA conf
CCS(=O)(=O)N1CCCC(C(=O)NCc2ccccc2Cl)C1 (configuration not stated)	2	-1	-1	0	.
CCOc1ccc(C(O)c2nccn2Cc2ccccc2)cc1 (configuration not stated)	6	-8	8.8*	-1	5
CS(=O)(=O)c1ccc2nc(NC(=O)c3ccco3)sc2c1	9	0	5.7*	1	4.7*
Cc1cc2c(n1-c1ccc(Cl)cc1)CC(C)(C)CC2=O	-30	-1	0	-8	.
Cc1ccc(NC(=O)CSC(C)C(=O)OCC(=O)N2CCN(C(=O)c3ccco3)CC2)cc1 (configuration not stated)	12	-3	0	3	.
CCOc1cc(/C=C2/NC(=O)N(CC(=O)OC)C2=O)ccc1O	1	-5	7.4*	-2	5.8*
O=C(N/N=C\c1cn(-c2ccccc2)nc1-c1ccccc1)c1ccc(Br)o1	-12	-11	6.4*	9	2
CC(Sc1ncc(C(F)(F)F)cc1Cl)C(=O)NC(N)=O (configuration not stated)	-2	-4	19*	-2	15*
Cc1ccccc1N=C1c2ccccc2C(=O)C1[N+](=O)[O-] (configuration not stated)	4	-2	5.8*	3	4
CCN(C(=O)CSc1nc2nc(C)cc(C)n2n1)c1ccccc1	17	-2	4.8*	-6	2
COc1ccccc1NC(=O)c1ccc(-n2cncn2)nc1	3	5	0	1	.
CCOC(=O)C1=C(CC)Nc2ccccc2N=C1NC(=O)c1cc(S(=O)(=O)N(C)C)ccc1Cl	0	-7	-1	3	.
Oc1ccc(/C=N/Nc2cc(N3CCOCC3)nc(N3CCOCC3)n2)cc1O	-17	-5	4.7*	12	4
O=C(N/N=C/C(Cl)=C/c1ccccc1)c1cnccn1	8	-6	9.6*	-5	4
C=CCn1c(SCC(=O)N2N=C(c3ccco3)CC2c2ccco2)nnc1-c1ccncc1 (configuration not stated)	0	-5	0	-4	.
O=C(NNC1=NC2(CCCC2)Cc2ccccc21)c1ccncc1	9	-5	4.7*	5	1
CC(C)NC(=O)C1(C#N)C=C1c1ccccc1 (configuration not stated)	-12	-3	0	5	.
Cc1ccccc1Nc1c(N)c(=O)oc2ccccc12	-1	2	6.1*	-6	7.8*
Cc1[nH]c2ccccc2c1/C=N/Nc1ccccc1[N+](=O)[O-]	11	-7	1	32	.
CS(=O)(=O)c1ccc2nc(NC(=O)c3ccc(=O)[nH]c3)sc2c1	0	-19	6.3*	6	6.0*
COc1ccc2c(c1OC)C(=O)OC2CC(=O)c1ccc(N(C)C)cc1 (configuration not stated)	10	-3	4.7*	2	4.6*
Cn1c(=O)[nH]c(Nc2ccccc2)c([N+](=O)[O-])c1=O	2	-8	6.4*	3	4
CC(C)Cc1nc(SCC(=O)N2CCCC2)c2c(=O)n(C)c(=O)n(C)c2n1	-2	-2	8.0*	-8	7.2*
COc1ccc(/C=C/C(=O)Nc2cc(=O)n(C)c(=O)n2C)cc1	17	-14	5.0*	1	4
COc1ccc2[nH]c(=O)c(CN(C(=O)c3cccnc3)c3cc(C)ccc3C)cc2c1	-1	-2	1	-7	.
SMILES	sPLA2-III inh	MsrA act	MsrA inhibitor	rCAG binder	MsrA conf
O=C(Nc1ccc2nc(-c3ccco3)[nH]c2c1)c1ccco1	4	-3	5.1*	0	4
O=C1N=C(N2C=CC(=C3C=CNC=C3)C=C2)/C(=C/N=NC(=O)c2ccccc2)S1	17	-5	11*	0	11*
Fc1ccccc1Nc1n[nH]c(=S)s1	12	-2	1	1	.
Cc1c(O)ccc(C(=O)CN2C(=O)c3ccccc3C2=O)c1O	-7	-4	5.7*	6	4
CC(=O)/C=N/Nc1ccccc1	3	-2	3	-1	.
Cc1[nH]n(-c2ccccc2)c(=O)c1C(c1ccccc1[N+](=O)[O-])C(C#N)C#N (configuration not stated)	-5	-1	0	8	.
O=C(O)c1cccc(N2C(=O)c3ccc4c5c(ccc(c35)C2=O)C(=O)N(c2cccc(C(=O)O)c2)C4=O)c1	-3	-2	0	4	.
O=C(Nc1ccncc1)Nc1cccc(C(F)(F)F)c1	-18	-4	0	2	.
